Where “and” joins values, the source holds several entries; their conditions need not be identical. Equal entries are not always repeated. A number with no mark means an inactive call. Records with an inconclusive call do not appear. For some assays here: Entries with a potency or affinity are not part of this list. Calls of active or inactive are those of the source. Unless noted, no rule for the calls is given here.

The first experiment in a line: qHTS assay for cell viability of HEK293 cells (AID 743288; active = well fitted cell-killing curve with a large enough effect; also: % is scaled to controls: 0 for no effect and ±100 for the full control effect; nearly all actives have a fitted effect of over 50% in size). The settings on record: ATP luminescence (CellTiter-Glo), 18 h; max response: active compounds read low. The method, boiled down: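 ATP luminescence (CellTiter-Glo) reports metabolically competent cell number after parental HEK293 cells, 2,000/well, were treated with DMSO-dissolved compounds for 18 h at 37 C; reagent incubation 30 min, room temperature.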
Consider `CCO/N=C(\CC)C1=C(O)CC(c2c(C)cc(C)cc2C)CC1=O` (centres undefined), for which the max response was -20.6%.
Same read-out and setting: for `O=C(O)COc1nc(Cl)c(Cl)cc1Cl` the value was -10.3%; for `O=C(O)CCCOc1ccc(Cl)cc1Cl`, -3.48%; for `O=[N+]([O-])c1c(Cl)c(Cl)cc(Cl)c1Cl`, -0.234%.
On the same count and under the same terms, for `OCCCBr` the value was 2.95%; for `Nc1ccc([N+](=O)[O-])cc1`, -4.75%; for `CCCCC(CC)COC(=O)c1ccccc1C(=O)OCC(CC)CCCC` (centres undefined), -14% and -11%.

A further experiment is described as follows: qHTS assay for cell viability of the p53RE-bla HCT-116 cell line (AID 743292; active = well fitted cell-killing curve with a large enough effect; also: % is scaled to controls: 0 for no effect and ±100 for the full control effect; nearly all actives have a fitted effect of over 55% in size). The note with it: p53RE-bla HCT-116 viability, ATP luminescence, 16 h; series mostly up to 95 µM; activity change, negative = cytotoxicity: at the top concentration. The method, boiled down: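 Viability of compound-treated p53RE-bla HCT-116 cells is taken from ATP-dependent luciferase luminescence. Treatment lasts 16 h at 37 C after a 5 h settling period; detection follows 30 min at room temperature.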
Regarding `CCOP(=O)(NC(C)C)Oc1ccc(SC)c(C)c1` (centres undefined), the Potency result was “inactive”.
On to `OCCCBr`, for which the “activity change, negative = cytotoxicity” value is -1.43%.
Turning to `Nc1ccc([N+](=O)[O-])cc1`, the “activity change, negative = cytotoxicity” value was -3.13%.
Consider `C=CC(=O)NCNC(=O)C=C`, for which the Potency result was “inactive”.

Assay in the next experiment: not given
The note with it: Ebola virus entry assay, ratio channel.
`O=[N+]([O-])/N=C1\NCCN1Cc1ccc(Cl)nc1`: the outcome was inactive.
Still for that read-out and setting: under `CCO/N=C(\CC)C1=C(O)CC(c2c(C)cc(C)cc2C)CC1=O` (centres undefined) stands “inactive”.
On to `CCCCCCCCCC(CC)c1ccc(S(=O)(=O)O)cc1` (centres undefined), for which the AC50 was 31.6 µM (active).
As for `Nc1ccc(Cl)cc1N`, the result was inactive.
On to `O=C(O)COc1nc(Cl)c(Cl)cc1Cl`, for which the result was inactive.
Same read-out and setting: under `COC(=O)c1c(Cl)c(Cl)c(C(=O)OC)c(Cl)c1Cl` stands “inactive”.
On the same count and under the same terms, for `Nc1ccccc1N` the value was “inactive”.
For `OCc1c[nH]c2ccccc12`, the outcome was inactive.
In the case of `CC(C)Oc1cccc(NC(=O)c2ccccc2C(F)(F)F)c1`, the result was inactive.
Still for that read-out and setting: for `CCC(C)(Oc1ccc(C2(c3ccc(OC(C)(CC)C(=O)O)cc3)CCCCC2)cc1)C(=O)O` (centres undefined) the value was “inactive”.
Take `CC(C)NCC(O)c1ccc([N+](=O)[O-])cc1` (centres undefined): the result was inactive.
Same read-out and setting: for `O=C(O)CCCOc1ccc(Cl)cc1Cl` the value was “inactive”; for `Nc1nnnn1-c1ccccc1`, “inactive”.
The same measure, in the same setting: under `O=[N+]([O-])c1cc([N+](=O)[O-])c2ccccc2c1` stands “inactive”; under `O=S(=O)(O)C(F)(F)C(F)(F)C(F)(F)C(F)(F)C(F)(F)C(F)(F)C(F)(F)C(F)(F)F`, “inactive”.
The same measure, in the same setting: for `CC1(C)CC/C(=C/c2ccc(Cl)cc2)C1(O)Cn1cncn1` (centres undefined) the value was “inactive”; for `CO/C=C(/C(=O)OC)c1ccccc1Oc1cc(Oc2ccccc2C#N)ncn1`, “inactive”; for `O=[N+]([O-])c1ccc([As](=O)(O)O)cc1`, “inactive”.
In the case of `COC(C)(C)CCCC(C)C/C=C/C(C)=C/C(=O)OC(C)C` (centres undefined), the result was inactive.
Take `CS(=O)(=O)c1ccc(C(=O)C2C(=O)CCCC2=O)c([N+](=O)[O-])c1`: the result was inactive.
Same read-out and setting: under `C[N+](C)(C)CC(=O)O` stands “inactive”; under `CCC(C(=O)O)c1ccc(N2Cc3ccccc3C2=O)cc1` (centres undefined), “inactive”.
The same measure, in the same setting: for `CC(C)OC(=O)c1cc(C(=O)OC(C)C)cc([N+](=O)[O-])c1` the value was “inactive”; for `Nc1ccc(N=Nc2ccccc2)cc1`, “inactive”; for `CC(C)(C)C(O)C(Oc1ccc(Cl)cc1)n1cncn1` (centres undefined), “inactive”.
Still for that read-out and setting: for `CCOP(=O)(NC(C)C)Oc1ccc(SC)c(C)c1` (centres undefined) the value was “inactive”; for `CC1=C(/C=C/C(C)=C/C=C/C(C)=C/C(=O)O)C(C)(C)CCC1`, “inactive”.
With `O=[N+]([O-])c1c(Cl)c(Cl)cc(Cl)c1Cl`, the outcome was inactive.
Still for that read-out and setting: for `O=S(=O)(c1ccc(Cl)cc1)c1ccc(Cl)cc1` the value was “inactive”; for `Oc1ccc2c3c1O[C@H]1[C@@H](O)C=C[C@H]4[C@@H](C2)NCC[C@@]341`, “inactive”; for `OCCCBr`, “inactive”.
In the case of `C=CCC1=C(C)C(OC(=O)C2C(C=C(C)C)C2(C)C)CC1=O` (centres undefined), the result was inactive.
Same read-out and setting: under `Nc1ccc([N+](=O)[O-])cc1` stands “inactive”; under `Nc1ccc(Cl)cc1`, “inactive”.
Consider `COc1ccc(C(c2ccc(OC)cc2)C(Cl)(Cl)Cl)cc1`, for which the AC50 is 22.4 µM (active).
As for `CCCCC(CC)COC(=O)c1ccccc1C(=O)OCC(CC)CCCC` (centres undefined), the outcome was inactive.
As to `C=CC(=O)NCNC(=O)C=C`, the result was inactive.
With `O=C(Nc1ccccc1-c1ccc(Cl)cc1)c1cccnc1Cl`, the half-maximal activity concentration (AC50) was 22.4 µM (active).
As to `COc1nn(CSP(=S)(OC)OC)c(=O)s1`, the outcome was inactive.

Assay in the next experiment: not given
The settings on record: Ebola virus entry assay, green channel fluorescence.
In the case of `O=[N+]([O-])/N=C1\NCCN1Cc1ccc(Cl)nc1`, the call was inactive.
In the case of `CCO/N=C(\CC)C1=C(O)CC(c2c(C)cc(C)cc2C)CC1=O` (centres undefined), the compound was classed as inactive.
For `CCCCCCCCCC(CC)c1ccc(S(=O)(=O)O)cc1` (centres undefined), the compound was called inactive.
The same measure, in the same setting: under `Nc1ccc(Cl)cc1N` stands “inactive”; under `O=C(O)COc1nc(Cl)c(Cl)cc1Cl`, “inactive”.
The same measure, in the same setting: for `COC(=O)c1c(Cl)c(Cl)c(C(=O)OC)c(Cl)c1Cl` the value was “inactive”; for `Nc1ccccc1N`, “inactive”.
On the same count and under the same terms, for `OCc1c[nH]c2ccccc12` the value was “inactive”; for `CC(C)Oc1cccc(NC(=O)c2ccccc2C(F)(F)F)c1`, “inactive”; for `CCC(C)(Oc1ccc(C2(c3ccc(OC(C)(CC)C(=O)O)cc3)CCCCC2)cc1)C(=O)O` (centres undefined), “inactive”.
`CC(C)NCC(O)c1ccc([N+](=O)[O-])cc1` (centres undefined): the compound was called inactive.
For `O=C(O)CCCOc1ccc(Cl)cc1Cl`, the outcome was inactive.
The same measure, in the same setting: under `Nc1nnnn1-c1ccccc1` stands “inactive”.
On to `O=[N+]([O-])c1cc([N+](=O)[O-])c2ccccc2c1`, for which the call was inactive.
Same read-out and setting: for `O=S(=O)(O)C(F)(F)C(F)(F)C(F)(F)C(F)(F)C(F)(F)C(F)(F)C(F)(F)C(F)(F)F` the value was “inactive”.
On the same count and under the same terms, under `CC1(C)CC/C(=C/c2ccc(Cl)cc2)C1(O)Cn1cncn1` (centres undefined) stands “inactive”.
Take `CO/C=C(/C(=O)OC)c1ccccc1Oc1cc(Oc2ccccc2C#N)ncn1`: the compound was called inactive.
On the same count and under the same terms, under `O=[N+]([O-])c1ccc([As](=O)(O)O)cc1` stands “inactive”; under `COC(C)(C)CCCC(C)C/C=C/C(C)=C/C(=O)OC(C)C` (centres undefined), “inactive”; under `CS(=O)(=O)c1ccc(C(=O)C2C(=O)CCCC2=O)c([N+](=O)[O-])c1`, “inactive”.
`C[N+](C)(C)CC(=O)O`: the compound was called inactive.
As to `CCC(C(=O)O)c1ccc(N2Cc3ccccc3C2=O)cc1` (centres undefined), the compound was classed as inactive.
For `CC(C)OC(=O)c1cc(C(=O)OC(C)C)cc([N+](=O)[O-])c1`, the compound was classed as inactive.
Take `Nc1ccc(N=Nc2ccccc2)cc1`: the result was inactive.
Same read-out and setting: under `CC(C)(C)C(O)C(Oc1ccc(Cl)cc1)n1cncn1` (centres undefined) stands “inactive”; under `CCOP(=O)(NC(C)C)Oc1ccc(SC)c(C)c1` (centres undefined), “inactive”; under `CC1=C(/C=C/C(C)=C/C=C/C(C)=C/C(=O)O)C(C)(C)CCC1`, “inactive”.
As to `O=[N+]([O-])c1c(Cl)c(Cl)cc(Cl)c1Cl`, the call was inactive.
Same read-out and setting: under `O=S(=O)(c1ccc(Cl)cc1)c1ccc(Cl)cc1` stands “inactive”; under `Oc1ccc2c3c1O[C@H]1[C@@H](O)C=C[C@H]4[C@@H](C2)NCC[C@@]341`, “inactive”; under `OCCCBr`, “inactive”.
The same measure, in the same setting: for `C=CCC1=C(C)C(OC(=O)C2C(C=C(C)C)C2(C)C)CC1=O` (centres undefined) the value was “inactive”; for `Nc1ccc([N+](=O)[O-])cc1`, “inactive”; for `Nc1ccc(Cl)cc1`, “inactive”.
`COc1ccc(C(c2ccc(OC)cc2)C(Cl)(Cl)Cl)cc1`: the compound was classed as inactive.
On the same count and under the same terms, under `CCCCC(CC)COC(=O)c1ccccc1C(=O)OCC(CC)CCCC` (centres undefined) stands “inactive”; under `C=CC(=O)NCNC(=O)C=C`, “inactive”.
Same read-out and setting: under `O=C(Nc1ccccc1-c1ccc(Cl)cc1)c1cccnc1Cl` stands “inactive”; under `COc1nn(CSP(=S)(OC)OC)c(=O)s1`, “inactive”.

For orientation: AC50 means the midpoint of the concentration-response curve, whichever way the signal moves.

Source of the values: PubChem BioAssay (NCATS).
